Results published in PubChem BioAssay AID1159580 (chemical genetic matrix, 2015).
Several values for one entry are separate records, joined by “and”; a condition that tells them apart may be missing. Equal entries are not always repeated. Hit rate of the full screen: of about 5,500 compounds, about 2,000 (36%) were called active. Roughly 18% stayed inconclusive and do not appear here. Rule as the data show it: active = normalized growth mostly below about 0.91 (no sharp cut-off); inconclusive = no clear call, values can overlap the other calls; inactive = mostly above about 0.92. The list shows a part of the results.

Assay: chemical genetic growth profiling, strain panel (AID 1159580);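 also: tested at 20 µM; growth read once vehicle control cultures reached saturation at 30 °C; 1 = growth at the plate median or of vehicle wells; lower values mean less growth of the strain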
Conditions: S. cerevisiae deletion strains, growth OD

Measured: normalized growth

O=C(O)CN1C(=O)c2cccc3cccc(c23)C1=O
inactive: locus YAL013W, strain DEP1, hits give low values 1 | locus YAL021C, strain ccr4, hits give low values 0.956 | locus YAL026C, strain drs2, hits give low values 0.987 | locus YAL030W, strain snc1, hits give low values 0.986 | locus YBL061C, strain skt5, hits give low values 0.973 | locus YBR009C, strain hhf1, hits give low values 0.985 | locus YBR021W, strain FUR4, hits give low values 1 | locus YBR023C, strain chs3, hits give low values 0.976 | locus YBR171W, strain sec66, hits give low values 0.968 | locus YBR229C, strain ROT2, hits give low values 1.01 | locus YBR231C, strain swc5, hits give low values 0.986 | locus YBR279W, strain paf1, hits give low values 0.978 | locus YCL011C, strain gbp2, hits give low values 0.975 | locus YCL016C, strain dcc1, hits give low values 0.982 | locus YCL029C, strain bik1, hits give low values 0.978 | locus YCL061C, strain MRC1, hits give low values 0.985 | locus YCL069W, strain vba3, hits give low values 0.99 | locus YCR088W, strain abp1, hits give low values 1.01 | locus YDL005C, strain med2, hits give low values 0.974 | locus YDL035C, strain GPR1, hits give low values 0.994 | locus YDL040C, strain nat1, hits give low values 0.982 | locus YDL074C, strain BRE1, hits give low values 1.05 | locus YDL101C, strain DUN1, hits give low values 1.01 | locus YDL134C, strain PPH21, hits give low values 0.994 | locus YDL185W, strain tfp1, hits give low values 0.964 | locus YDL192W, strain arf1, hits give low values 0.991 | locus YDR001C, strain nth1, hits give low values 0.979 | locus YDR069C, strain doa4, hits give low values 0.993 | locus YDR101C, strain arx1, hits give low values 0.998 | locus YDR137W, strain rgp1, hits give low values 0.938 | locus YDR159W, strain sac3, hits give low values 0.993 | locus YDR162C, strain NBP2, hits give low values 0.982 | locus YDR195W, strain ref2 1.01 | locus YDR297W, strain sur2, hits give low values 0.979 | locus YDR318W, strain mcm21, hits give low values 0.978 | locus YDR334W, strain swr1, hits give low values 0.967 | locus YDR335W, strain msn5, hits give low values 0.985 | locus YDR388W, hits give low values 0.994 | locus YDR392W, strain spt3, hits give low values 0.811 | locus YDR502C, strain sam2, hits give low values 0.998 | locus YEL003W, strain gim4, hits give low values 0.99 | locus YEL037C, strain rad23, hits give low values 0.982 | locus YEL061C, strain CIN8 (second series), hits give low values 0.974 | locus YEL061C, strain CIN8, hits give low values 1.01 | locus YER015W, strain faa2, hits give low values 0.998 | locus YER016W, strain bim1, hits give low values 0.996 | locus YER110C, hits give low values 0.977 | locus YER111C, strain swi4, hits give low values 0.975 | locus YER155C, strain BEM2 (second series), hits give low values 0.954 | locus YER155C, strain BEM2, hits give low values 0.999 | locus YER167W, strain BCK2, hits give low values 0.991 | locus YFR010W, strain ubp6, hits give low values 0.968 | locus YGL078C, strain dbp3, hits give low values 0.986 | locus YGL086W, strain mad1, hits give low values 1 | locus YGL167C, strain pmr1, hits give low values 0.987 | locus YGL173C, strain kem1, hits give low values 0.983 | locus YGL227W, strain vid30, hits give low values 0.996 | locus YGL240W, strain doc1, hits give low values 1 | locus YGL248W, strain PDE1, hits give low values 1.02 | locus YGL253W, strain hxk2, hits give low values 0.984 | locus YGR135W, strain pre9, hits give low values 0.966 | locus YGR252W, strain gcn5, hits give low values 1.04 | locus YHR013C, strain ard1, hits give low values 0.909 | locus YHR027C, strain rpn1, hits give low values 0.985 | locus YHR030C, strain SLT2, hits give low values 0.99 and 0.965 | locus YHR079C, strain IRE1 (second series), hits give low values 0.984 | locus YHR079C, strain IRE1, hits give low values 0.972 | locus YHR094C, strain hxt1, hits give low values 0.994 | locus YHR129C, strain ARP1, hits give low values 0.994 | locus YHR142W, strain chs7, hits give low values 0.944 | locus YHR200W, strain rpn10, hits give low values 0.972 | locus YIL066C, strain RNR3, hits give low values 1.01 | locus YIL073C, strain SPO22, hits give low values 0.897 | locus YIL125W, strain kgd1, hits give low values 0.989 | locus YIR030C, strain dcg1, hits give low values 0.985 | locus YJL092W, strain hpr5, hits give low values 0.981 | locus YJL095W, strain BCK1 (second series), hits give low values 0.986 | locus YJL095W, strain BCK1, hits give low values 1.04 and 0.965 | locus YJL115W, strain asf1, hits give low values 0.982 | locus YJL129C, strain trk1, hits give low values 0.988 | locus YJL134W, strain LCB3, hits give low values 0.998 | locus YJL154C, strain vps35, hits give low values 1.01 | locus YJL164C, strain tpk1, hits give low values 0.989 | locus YJL166W, strain qcr8, hits give low values 0.953 | locus YJL168C, strain set2, hits give low values 0.993 | locus YJL187C, strain SWE1 (second series), hits give low values 1.04 | locus YJL187C, strain SWE1, hits give low values 0.976
